# About 14,000 (4.5%) of roughly 310,000 compounds showed an effect of 50% or more. The effect is printed as a negative number. The entries come from a sample that favours strong results as a whole.
# Molecular target: human ether-à-go-go-related gene (hERG) potassium channel (human, UniProt Q12809)
# Experiment: primary screen, population patch clamp on CHO cells stably expressing hERG; higher = less effect of the substance
# 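Note: peak tail current of the secondary pulse compared with the same well before compound.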
# Sequence of human ether-à-go-go-related gene (hERG) potassium channel (Q12809 whole entry, looked up): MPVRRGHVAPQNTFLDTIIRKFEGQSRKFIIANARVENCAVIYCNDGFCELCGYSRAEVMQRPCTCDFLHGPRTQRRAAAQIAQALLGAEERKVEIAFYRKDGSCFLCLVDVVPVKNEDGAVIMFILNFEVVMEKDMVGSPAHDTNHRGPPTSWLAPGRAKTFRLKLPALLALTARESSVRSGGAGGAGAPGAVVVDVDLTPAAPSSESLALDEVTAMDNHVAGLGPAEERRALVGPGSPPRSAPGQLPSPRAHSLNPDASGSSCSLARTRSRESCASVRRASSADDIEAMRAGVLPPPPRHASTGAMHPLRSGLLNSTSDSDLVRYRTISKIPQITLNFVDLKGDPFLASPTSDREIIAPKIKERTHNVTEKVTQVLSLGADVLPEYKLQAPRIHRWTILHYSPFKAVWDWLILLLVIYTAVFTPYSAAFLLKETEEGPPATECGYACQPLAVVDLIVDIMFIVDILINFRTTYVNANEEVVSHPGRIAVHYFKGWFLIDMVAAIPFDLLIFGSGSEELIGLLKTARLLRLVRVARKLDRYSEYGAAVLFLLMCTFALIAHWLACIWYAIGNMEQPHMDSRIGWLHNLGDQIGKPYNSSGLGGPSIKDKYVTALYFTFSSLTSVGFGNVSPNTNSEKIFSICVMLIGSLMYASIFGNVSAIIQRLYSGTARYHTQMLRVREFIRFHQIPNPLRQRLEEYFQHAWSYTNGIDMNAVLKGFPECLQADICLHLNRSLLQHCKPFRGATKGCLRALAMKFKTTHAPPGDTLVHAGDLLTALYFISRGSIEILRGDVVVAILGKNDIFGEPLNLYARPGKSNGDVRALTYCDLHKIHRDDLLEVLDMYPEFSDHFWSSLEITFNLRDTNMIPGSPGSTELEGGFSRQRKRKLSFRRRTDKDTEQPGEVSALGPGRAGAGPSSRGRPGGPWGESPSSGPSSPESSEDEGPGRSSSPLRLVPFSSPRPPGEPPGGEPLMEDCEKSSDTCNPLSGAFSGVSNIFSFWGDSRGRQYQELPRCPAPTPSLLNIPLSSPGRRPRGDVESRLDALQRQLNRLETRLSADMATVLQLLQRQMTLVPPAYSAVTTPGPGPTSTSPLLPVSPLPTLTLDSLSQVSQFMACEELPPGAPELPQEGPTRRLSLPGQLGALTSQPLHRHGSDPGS
row,SMILES,"hERG current change (%, negative = inhibition) at 10uM [%]"
1,CC1CCN(c2ccccc2NC(=O)c2ccc([N+](=O)[O-])o2)CC1,25
2,Cc1noc(C)c1COc1ccc(C(=O)N2CCN(c3ccccn3)CC2)cc1,-31.8
3,COc1ccccc1NC(=O)CSc1nc2ccccc2c(=O)n1C,12.1
4,CCN(CC)CCNC(=O)c1ccc(CS(=O)(=O)c2ccccc2C)o1,-24
5,Cc1csc(NC(=O)c2ccccc2)n1,16.8
6,CCN(CC(=O)Nc1cc(Cl)ccc1C)C(=O)CCOc1ccccc1C,18.4
7,Cn1c(=O)c2c(ncn2CC(COCc2ccccc2Cl)OCc2ccccc2Cl)n(C)c1=O (centres unmarked),-33.6
8,O=C(NCc1c(O)ccc2ccccc12)c1ccccc1,12
9,Cn1c(=O)c2c(SCc3cccc(C(F)(F)F)c3)nc(-c3ccco3)nc2n(C)c1=O,-3.88
10,CCOC(=O)c1ccc(NC(=S)N(CCN2CCCCCC2)Cc2cccs2)cc1,-11.6
11,O=C(COC(=O)[C@H](Cc1ccccc1)N1C(=O)c2ccccc2C1=O)Nc1ccc2c(c1)OCO2,-8.45
12,CN1CCCCC1CCN1c2ccccc2Sc2ccc(S(C)=O)cc21.O=S(=O)(O)c1ccccc1 (centres unmarked),-56
13,Cc1occc1C(=O)NC1CCCN(Cc2ccc(Cl)cc2)C1 (centres unmarked),-38.4
14,CC1=C/C(=C\C=C(C#N)C#N)N(C)c2ccccc21,9.34
15,CC(C)CC(=O)Nc1ccc(Cc2ccncc2)cc1,10.1
16,Cn1cc(CN2CCC(C(=O)Nc3cccc(-c4cccc(F)c4)c3)CC2)cn1,-67.4
17,COC(=O)/C=c1\sc2ncnn2c1=O,3.63
18,CCOC(=O)N1CCN(C(=O)CSc2nnc(-c3ccccc3OC)o2)CC1,-12.9
19,COc1ccc(C(=O)NCC(=O)N2CCc3ccccc3C2)cc1,-2.27
20,CCCNC(=O)NC(=O)COC(=O)c1cccc(NS(=O)(=O)c2ccc(F)c(F)c2)c1,-12
21,CCOC(=O)N1CCC(NC(=O)CS(=O)(=O)Cc2nc(-c3cccc(OC)c3)oc2C)CC1,-54.2
22,CC(=O)c1ccc(C(=O)N2CCCC(C(=O)c3cc(F)ccc3F)C2)s1 (centres unmarked),2.88
23,Br.O=C(Cn1c(NCCCO)nc2ccccc21)c1ccc(F)cc1,-9.54
